In ChEMBL document CHEMBL3988442, “University of Dundee, Small-Polar-MMV Screening Library” (2021) one finds Percent Effect data, which are given here for 54 compounds.

Structures are written as SMILES. Among all 69,000 compounds or so, about 420 (0.61%) showed an effect of 50% or more. Only a selection was taken, and strong results are over-represented in it overall.

This experiment concerns the target T1, Histidine--tRNA ligase (Leishmania infantum) (UniProt A4I591).
T1 sequence (whole entry): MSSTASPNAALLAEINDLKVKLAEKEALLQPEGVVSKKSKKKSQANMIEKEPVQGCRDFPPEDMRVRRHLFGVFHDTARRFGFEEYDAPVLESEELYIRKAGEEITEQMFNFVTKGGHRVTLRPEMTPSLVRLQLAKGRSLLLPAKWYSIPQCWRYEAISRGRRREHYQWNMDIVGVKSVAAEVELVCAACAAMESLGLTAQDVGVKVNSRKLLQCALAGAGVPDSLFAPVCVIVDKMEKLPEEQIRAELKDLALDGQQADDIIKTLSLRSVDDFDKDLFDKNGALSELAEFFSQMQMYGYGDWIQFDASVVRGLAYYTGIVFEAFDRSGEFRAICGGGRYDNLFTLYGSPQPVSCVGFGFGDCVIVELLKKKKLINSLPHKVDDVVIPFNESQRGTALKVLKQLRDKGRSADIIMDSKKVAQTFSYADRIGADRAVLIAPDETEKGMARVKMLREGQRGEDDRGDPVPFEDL
As to the kind of experiment: Leishmania infantum Histidine tRNA synthetase (LdHisRS). In kind it is functional. Also on record: scale not given: in the data most compounds retested in dose-response had high values. The following applies: 30 µM.
On to `Cc1ccc2[nH]c(CO[C@H]3CN(C(=O)C4CC4)C[C@H]3F)nc2c1`, for which the Percent Effect worked out at 4.05%.

Consider `Cc1[nH]/c(=N\C(=O)c2csc(NCC(C)C)n2)sc1C`, for which the Percent Effect was 20.9%.

On to `c1cncc(COCC2C[C@@H]3OCCN(Cc4cccnc4)[C@H]3C2)c1` (some centres undefined), for which the Percent Effect stood at 28.3%.

In the case of `COCCc1ncc(-c2c(C#N)c(N)nc3c2CCc2[nH]ccc2-3)cn1`, the Percent Effect is 103%.

For the compound `CCCN(C(=O)c1ccccn1)c1nc2c(s1)CCc1c-2cnn1C`, the Percent Effect is 106%.

`CC(=O)N1[C@H](Cn2cncn2)C[C@@H]2CN(CC3CC3)CC[C@@H]21`: the Percent Effect was 11.1%.

As to `c1ccc2c(c1)CCN(c1nc(-c3ccncc3)nc3c1CCNC3)C2`, the Percent Effect was 101%.

Consider `CCOc1cccc(C2CC(=O)NCc3nc(N4CCCC4)sc32)c1` (centres undefined), for which the Percent Effect was 24.7%.

For `COCc1ccccc1CNc1nnc(C)c(C)c1C#N`, the Percent Effect came out at 12.3%.

For the compound `CN(C)C(=O)CN1CCCC1c1cccc(Cc2ccccc2F)n1` (centres undefined), the Percent Effect amounted to 55.7%.

`COCc1nc(CNc2cccc(-c3csc(C)n3)c2)cs1`: the Percent Effect is -6.67%.

For `O=c1c2cnc(N3CCCCC3)nc2ccn1-c1ccccc1`, the Percent Effect worked out at 7.77%.

As to `CN(C)S(=O)(=O)N1CC[C@]2(O)CCN(CCCc3cccnc3)C[C@@H]2C1`, the Percent Effect was 18.4%.

In the case of `CCc1nccn1-c1cccc(C2CCCN(C3CCCCC3)C2)n1` (centres undefined), the Percent Effect stood at 42%.

Turning to `c1cncc(CN2CC[C@@H]3O[C@H](COCCN4CCCC4)CC[C@@H]32)c1`, the Percent Effect turned out to be 16%.

For the compound `Cc1ccc(CN2CC[C@@H]3OCCN(Cc4ccncc4)[C@H]3CC2)s1`, the Percent Effect amounted to 15.1%.

For the compound `CN(Cc1nccs1)c1nccc(N2CCN[C@H]3CS(=O)(=O)C[C@H]32)n1`, the Percent Effect was determined as 14.5%.

`CC(C)=CCN1CCN(Cc2ncc[nH]2)[C@H]2CS(=O)(=O)C[C@H]21`: the Percent Effect amounted to 0%.

With `CCS(=O)(=O)N1CCO[C@H]2[C@H](Oc3ncccc3F)CC[C@@H]21`, the Percent Effect is 8.22%.

Consider `CC(C)n1nc2c(cc1=O)CN(Cc1nnc(C3CC3)o1)CC2`, for which the Percent Effect came to 24.5%.

On to `Cn1nc2c(cc1=O)CN(Cc1coc(-c3cccs3)n1)CC2`, for which the Percent Effect turned out to be 97.6%.

Take `CNC(=O)[C@H]1C[C@@H]2CCN(Cc3ccc4c(c3)OCO4)C[C@@H]2O1`: the Percent Effect was 14.6%.

For `COc1cccn(CC(=O)N(C)CCSC)c1=O`, the Percent Effect turned out to be 32%.

Take `CN1CCO[C@@H]2CN(C(=O)NCc3cccc(F)c3)CC[C@@H]2C1`: the Percent Effect came to 4.54%.

Regarding `Cc1nnc(SCC(=O)c2cc3c(cc2Cl)NC(=O)C3)s1`, the Percent Effect amounted to 2.63%.

Consider `O=C(C1CCCC1)N1C[C@@H]2CCN(c3cccnc3)C[C@@H]2C1`, for which the Percent Effect is 14.7%.

Consider `O=C(NC[C@H]1CC[C@H](c2nnc(-c3cccnc3)o2)CC1)C1CC1`, for which the Percent Effect was found to be -19.9%.

Turning to `Cc1nnc([C@]23COC[C@H]2CN(Cc2cnn(C)c2)C3)o1`, the Percent Effect amounted to 27.4%.

For `O=C(CN1CCc2cncnc2C1)NCCOc1ccccc1`, the Percent Effect came out at 50%.

Take `CC(=O)N1CCC2(CC1)CC[C@@]1(C(=O)N(C)C)CN(S(C)(=O)=O)C[C@@H]21`: the Percent Effect amounted to 13.2%.

Regarding `CC1CCN(C(=O)[C@H]2C[C@@H]3CCN(CC4CCOCC4)C[C@@H]3O2)CC1`, the Percent Effect was 12%.

In the case of `COc1cccc(C(=O)N2CCCCC2c2nccs2)c1OC` (centres undefined), the Percent Effect was determined as 4.39%.

Consider `CNC(=O)CN1CC[C@H]2CN(C(=O)c3cccn3C)C[C@H]2C1`, for which the Percent Effect is 2.78%.

Consider `CCOC1CCN(C(=O)NCc2ccc(CN3CCOCC3)cc2)CC1`, for which the Percent Effect amounted to 13.5%.

Consider `Cc1noc(C)c1CC(=O)N1CCC(Nc2cccnn2)CC1`, for which the Percent Effect turned out to be 12.5%.

Regarding `Cc1nnc([C@@]23CCO[C@@H]2CCN(Cc2nccs2)C3)o1`, the Percent Effect was 7.92%.

In the case of `COc1cc(C)ccc1OCCN1CC[C@@]2(O)CCNC[C@H]2C1`, the Percent Effect is 12.3%.

`Cc1cc2nc(SCC(=O)N3CCCCC3)n(C)c(=O)c2[nH]1`: the Percent Effect was found to be 10.5%.

Turning to `CCCC(=O)Nc1ccc2c(c1)C1(CCOCC1)CN2CCOC`, the Percent Effect came to 35.1%.

As to `O=C(NCC1CC1)[C@@H]1CCO[C@@H]2CCN(Cc3ccsc3)C[C@H]21`, the Percent Effect stood at 20%.

On to `COc1ccccc1CN1C(=O)O[C@@H]2CN(C(C)C)C[C@@H]21`, for which the Percent Effect amounted to 3.33%.

Regarding `Cn1cccc(NC(=O)NCCc2cccc(O)c2)c1=O`, the Percent Effect turned out to be 55%.

Regarding `COCCN(C)C(=O)Cn1cccc(OC)c1=O`, the Percent Effect is 105%.

On to `CS(=O)(=O)NC1CCN(C(=O)NCC2CCCO2)CC1` (centres undefined), for which the Percent Effect turned out to be 11%.

In the case of `CSc1nc(N)cc(N2C[C@@H]3CC[C@H](C2)N(CC2CC2)C3=O)n1`, the Percent Effect came to 24.7%.

In the case of `CN(C)CCO[C@H]1CN(C(=O)c2ccc3c(c2)OCO3)[C@@H]2COC[C@H]12`, the Percent Effect amounted to 13.7%.

Turning to `COCCNC(=O)[C@H]1CC[C@@H]2[C@@H](CCN2S(C)(=O)=O)O1`, the Percent Effect was 22.9%.

Consider `CN1CCN(Cc2cnn(-c3ccccc3Cl)c2)[C@H]2CS(=O)(=O)C[C@H]21`, for which the Percent Effect was 5.71%.

Consider `O=C(C1CCCCC1)N1C[C@@H]2CCN(c3cnccn3)C[C@@H]2C1`, for which the Percent Effect was determined as 46.8%.

Turning to `Cn1cc(NC(=O)N2CCC(c3ccccc3)CC2)ccc1=O`, the Percent Effect came out at 102%.

With `Cc1cccc(-c2noc(CN3CCc4nn(C)c(=O)cc4C3)n2)c1`, the Percent Effect was 87.8%.

In the case of `Cc1ccc(CN2CC[C@H]3C(=O)N(Cc4cccnc4)CCO[C@H]3C2)o1`, the Percent Effect is 5.88%.

In the case of `CN(CCCOc1ccccc1Cl)C(=O)CN1C(=O)CCNC1=O`, the Percent Effect was 14.2%.

As for `CNC(=O)[C@@H]1COC[C@H]2CN(C(=O)c3ccc(C)c(F)c3)C[C@H]21`, the Percent Effect was 12.3%.
